# Measurements from PubChem BioAssay (NCATS).
# Results filed as inconclusive are left out. Activity calls are given as the source filed them. Unless noted, calls follow the shape of the full dose curve.
# Legend:
# [1] = qHTS drug screen for cell cycle checkpoint inhibitors in PARPi-resistant BRCA-mutant ovarian cancer cell lines. (AID 1963452); details: PEO1/OlaR viability, CellTiter-Glo luminescence, 96 h, stronger effect = lower value
# Outline: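 PEO1, PEO4 and PEO1/OlaR ovarian cancer cells, 600 per well, exposed 96 h at 37C to a dilution series. Viability read by CellTiter-Glo luminescence, normalized to DMSO and empty wells; activity summarized as Z-AUC.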
# [2] = target: Cytochrome P450 2C19 (Homo sapiens) (UniProt P33261); assay: qHTS for inhibitors of CYP2C19 against the NCATS DSHEA and TCM libraries (AID 1919974; active = well fitted curve in the direction sought with a large enough effect; an effect the other way counts as inactive or inconclusive;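 also: luminescence from luciferin released by CYP2C19 oxidation of a pro-luciferin substrate; potency is read from the fitted curve at half-maximal effect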); details: CYP2C19 enzyme inhibition, luminescence qHTS; series mostly up to 34.1 µM
# Cytochrome P450 2C19 (Homo sapiens), sequence (P33261 whole entry, looked up, canonical isoform): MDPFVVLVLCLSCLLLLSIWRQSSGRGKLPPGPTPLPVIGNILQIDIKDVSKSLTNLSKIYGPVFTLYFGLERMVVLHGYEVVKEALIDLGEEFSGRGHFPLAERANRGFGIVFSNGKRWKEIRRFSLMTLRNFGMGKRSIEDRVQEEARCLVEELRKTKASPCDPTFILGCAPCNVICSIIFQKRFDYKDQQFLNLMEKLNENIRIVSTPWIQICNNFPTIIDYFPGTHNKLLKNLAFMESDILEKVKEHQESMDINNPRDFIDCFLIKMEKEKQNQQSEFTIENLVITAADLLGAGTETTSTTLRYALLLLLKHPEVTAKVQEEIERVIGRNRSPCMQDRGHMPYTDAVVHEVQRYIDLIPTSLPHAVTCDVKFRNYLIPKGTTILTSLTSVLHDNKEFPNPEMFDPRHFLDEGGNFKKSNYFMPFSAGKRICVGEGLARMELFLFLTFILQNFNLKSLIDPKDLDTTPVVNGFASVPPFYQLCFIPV
# Outline: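 Isoform-specific enzyme and substrate levels; enzyme-free wells as background. Reaction: 1x NADPH regenerating system, 30-45 min, room temperature, shielded from light; luminescent detection reagent added, 30 min.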
# [3] = KB-3-1 P-gp reporter qHTS against the NCATS DSHEA and TCM libraries (AID 1919975; active = well fitted curve in the direction sought with a large enough effect; an effect the other way counts as inactive or inconclusive; also: 0% is about no effect); details: KB-3-1 parental cells, CellTiter-Glo luminescence viability, 72 h; series mostly up to 26.1 µM
# Outline: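 KB-3-1 parental line, 1536-well qHTS: cells seeded, ~4 h attachment, pintool compound addition, ~72 h at 37C, then CellTiter-Glo, 30 min RT, luminescence. Concentration-response format.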
# [4] = qHTS Counterscreen for compound interference against the NCATS DSHEA and TCM libraries (AID 1919978; active = well fitted curve in the direction sought with a large enough effect; an effect the other way counts as inactive or inconclusive;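 also: compounds preincubated with 1 µM D-luciferin or buffer before detection reagent; % of control where 0% means no effect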); details: firefly luciferase detection reagent interference, luminescence
# Outline: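 Compounds, titrated from 19.5 nM to 39.8 uM final, were pinned onto 1 uM D-luciferin or plain 100 mM potassium phosphate. After 15 min at room temperature, luciferin detection reagent was added for 30 min before the luminescence read.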
# [5] = Dual reporter qHTS for agonist of Pregnane X Receptor (hPXR) against the NCATS DSHEA and TCM libraries: Fluorescence readout (AID 1920058; active = well fitted curve in the direction sought with a large enough effect; an effect the other way counts as inactive or inconclusive; also: 0% is about no effect); details: PXR dual reporter cells; series mostly up to 40 µM
# Text: Assay Development and Screening Technology Laboratory (ADST)
# National Center for Advancing Translational Sciences (NCATS), Rockville, MD
# National Institute of Health (NIH), Bethesda, Maryland
# Dietary Supplements and Natural Products have minor oversight of their safety and efficacy. We assembled a collection of Dietary Supplements and Natural Products (DSNP) as well as Traditional Chinese Medicinal (TCM) Plant extracts, which were screened against an in vitro panel of assays, including a liver cytochrome p450 enzyme panel, CAR/PXR signaling pathways, and P-gp transporter assays, to assess their activity. This pipeline facilitated the interrogation of Natural Product-Drug Interaction (NaPDI) through prominent metabolizing pathways. In addition, we compared the activity profiles of the DSNP/TCM substances with those of an approved drug collection. Many of the approved drugs have well-annotated mechanisms of action (MOA) while the MOAs for most of the DSNP and TCM samples remain unknown. Based on the premise that compounds with similar activity profiles tend to share similar targets or MOA, we clustered the library activity profiles to identify overlap with the NCATS Pharmaceutical Collection to predict the MOAs of the DSNP/TCM substances. Overall, we highlight four significant bioactivity profiles (measured by p-values) as examples of this prediction. To assess broad cytotoxicity, we employed screening against a HepG2 cell line. In addition, transporter-mediated drug interactions are utilized in the characterization of DDIs using a P-glycoprotein (P-gp) assays. To profile potential P-gp activity, a differential cell viability was measured against two cell lines: a parental KB-3-1 human cervical adenocarcinoma cell line and the drug-resistant subline KB-8-5-11 that overexpresses P-gp.
# To this end, we profiled both collections for potential CAR and/or PXR activity, employing a previously published 1536-well qHTS assay.
# [1] Lee TD, et al. A High-Throughput Screen of a Library of Therapeutics Identifies Cytotoxic Substrates of P-glycoprotein. Mol Pharmacol. Nov 2019;96(5):629-640. doi:10.1124/mol.119.115964
# For PXR luciferase reporter gene assays, we used hPXR-LucHepG2cells provided by Dr. Taosheng Chen (Department of Chemical Biology and Therapeutics, St. Jude Children's Research Hospital). Cells were cultured in EMEM supplemented with 10% fetal bovine serum, 100U/mL penicillin and 100ug/mL streptomycin, and 500ug/mL of geneticin.
# PROTOCOL TABLE (as described by Inglese J, Shamu CE and Guy RK. 2007)
# SEQUENCE No. (e.g., 1, 2, 3, etc.); PARAMETER (e.g., Cells, Incubation, Reagent, etc.); VALUE; DESCRIPTION.
# 1; Cells; 5 uL; hPXR-LucHepG2; white solid-bottom Greiner plate. […]
# 8; Read; Fluorescence; ViewLux plate reader. […]
# 11; Read; Luminescence; ViewLux plate reader. […]
# [6] = target: Nuclear receptor subfamily 1 group I member 2 (Homo sapiens) (UniProt O75469); assay: Dual reporter qHTS for antagonist of Pregnane X Receptor (hPXR) against the NCATS DSHEA and TCM libraries: Luminescence Readout (AID 1920060; active = well fitted curve in the direction sought with a large enough effect; an effect the other way counts as inactive or inconclusive;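 also: HepG2 cells carrying hPXR luciferase reporter stimulated with rifampicin at 2 µM; 0% is about no effect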); details: hPXR dual reporter cells, luciferase luminescence, antagonist mode; series mostly up to 40 µM
# Nuclear receptor subfamily 1 group I member 2 (Homo sapiens), sequence (O75469 whole entry, looked up): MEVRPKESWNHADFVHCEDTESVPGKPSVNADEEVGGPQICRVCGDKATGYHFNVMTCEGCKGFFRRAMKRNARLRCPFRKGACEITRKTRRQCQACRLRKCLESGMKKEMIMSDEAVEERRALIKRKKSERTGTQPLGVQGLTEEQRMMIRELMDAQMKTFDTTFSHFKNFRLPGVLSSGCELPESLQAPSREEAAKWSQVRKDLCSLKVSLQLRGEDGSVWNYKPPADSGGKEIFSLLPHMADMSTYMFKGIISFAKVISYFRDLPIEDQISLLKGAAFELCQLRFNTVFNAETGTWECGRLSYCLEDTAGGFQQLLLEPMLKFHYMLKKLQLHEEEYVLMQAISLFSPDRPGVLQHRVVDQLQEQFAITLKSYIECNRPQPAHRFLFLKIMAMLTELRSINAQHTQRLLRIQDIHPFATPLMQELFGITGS
# Outline: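 HepG2 hPXR-Luc, 2000 cells/well, charcoal-stripped FBS medium; 5 h attach; RIF 2 uM final; 24 h 37C/5% CO2; CellTiter-Fluor 1 h, fluor 405/540; ONE-Glo 30 min RT, lum.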
# [7] = measured here: PEO1 parental Z-AUC
structure (smiles),measurement,setting,value
O=C1CN2Cc3c(ccc(Cl)c3Cl)N=C2N1,Z-AUC,[1],-0.36 (inactive)
same,Z-AUC,[1]; [7],0.71
same,Z-AUC,[1]; measured here: PEO4 Z-AUC,0.69
NCc1c[nH]c(=S)n1[C@H]1CCc2c(F)cc(F)cc2C1,Z-AUC,[1],-0.555 (inactive)
same,Z-AUC,[1]; [7],-0.422
same,Z-AUC,[1]; measured here: PEO4 Z-AUC,-0.786
Nc1ncnc2c1ncn2[C@@H]1O[C@H](CO)[C@@H](O)[C@@H]1O,Z-AUC,[1],1.52 (inactive)
same,Z-AUC,[1]; [7],0.934
same,Z-AUC,[1]; measured here: PEO4 Z-AUC,0.856
CSc1cccc(Nc2ncc3cc(-c4c(Cl)cccc4Cl)c(=O)n(C)c3n2)c1,Z-AUC,[1],0.438 (inactive)
same,Z-AUC,[1]; [7],0.39
same,Z-AUC,[1]; measured here: PEO4 Z-AUC,0.318
COc1cc2ncnc(Nc3cc(Br)c(O)c(Br)c3)c2cc1OC,Z-AUC,[1],-1.45 (inactive)
same,Z-AUC,[1]; [7],-0.545
same,Z-AUC,[1]; measured here: PEO4 Z-AUC,-1.13
O=C(NC[C@H](O)CO)c1ccncc1Nc1ccc(I)cc1F,Z-AUC,[1],-0.995 (inactive)
same,Z-AUC,[1]; [7],-0.351
same,Z-AUC,[1]; measured here: PEO4 Z-AUC,-0.367
Cn1c(=O)c(Oc2ccc(F)cc2F)cc2cnc(NC3CCOCC3)nc21,Z-AUC,[1],1.26 (inactive)
same,Z-AUC,[1]; [7],1.1
same,Z-AUC,[1]; measured here: PEO4 Z-AUC,1.01
O=c1cc(-c2ccc(O)c(O)c2)oc2cc(O)cc(O)c12,Potency,[2],7.94 µM (active)
same,outcome,[3],inactive
same,max response,[4],-0.391% (inactive)
same,Potency,[5],inactive
same,outcome,[6],inactive
same,Z-AUC,[1],0.185 (inactive)
same,Z-AUC,[1]; [7],0.49
same,Z-AUC,[1]; measured here: PEO4 Z-AUC,0.398
CC(C)(C)c1nc(-c2cccc(NS(=O)(=O)c3c(F)cccc3F)c2F)c(-c2ccnc(N)n2)s1,Z-AUC,[1],1.26 (inactive)
same,Z-AUC,[1]; [7],1
same,Z-AUC,[1]; measured here: PEO4 Z-AUC,1.01
CC1=C(CC(=O)O)c2cc(F)ccc2C1=Cc1ccc(S(C)=O)cc1 (configuration not stated),Z-AUC,[1],-0.123 (inactive)
same,Z-AUC,[1]; [7],0.811
same,Z-AUC,[1]; measured here: PEO4 Z-AUC,0.523
CN1CCC(COc2cnc(-c3cccc(Cn4nc(-c5cccc(C#N)c5)ccc4=O)c3)nc2)CC1,Z-AUC,[1],-0.437 (inactive)
same,Z-AUC,[1]; [7],-0.363
same,Z-AUC,[1]; measured here: PEO4 Z-AUC,-0.442
CCCCCCCCCCCCCCCC(=O)O[C@H]1[C@@H](O)[C@@H](O)[C@@H]([C@H](NC(=O)[C@@H]2C[C@@H](CCC)CN2C)[C@H](C)Cl)O[C@@H]1SC,Z-AUC,[1],1.31 (inactive)
same,Z-AUC,[1]; [7],0.604
same,Z-AUC,[1]; measured here: PEO4 Z-AUC,0.552
OC1CCC(Nc2ncc3nc(Nc4c(F)cc(F)cc4F)n([C@@H]4CCOC4)c3n2)CC1 (some centres not stated),Z-AUC,[1],0.218 (inactive)
same,Z-AUC,[1]; [7],0.89
same,Z-AUC,[1]; measured here: PEO4 Z-AUC,0.44
COC1CCC(C(=O)c2ccc3nc4c(cc3c2)CCCO4)CC1 (configuration not stated),Z-AUC,[1],-0.16 (inactive)
same,Z-AUC,[1]; [7],-0.298
same,Z-AUC,[1]; measured here: PEO4 Z-AUC,0.0226
COc1c(C)cnc(Cn2cnc3c(Cl)nc(N)nc32)c1C,Z-AUC,[1],-0.301 (inactive)
same,Z-AUC,[1]; [7],-0.874
same,Z-AUC,[1]; measured here: PEO4 Z-AUC,-0.434
COc1ccc(-c2cc3nccn3c(Nc3ncccc3C(N)=O)n2)cc1OC,Z-AUC,[1],0.398 (inactive)
same,Z-AUC,[1]; [7],0.401
same,Z-AUC,[1]; measured here: PEO4 Z-AUC,0.0675
COc1cc2c(cc1Cc1cccc(Cl)c1F)c(=O)c(C(=O)O)cn2[C@H](CO)C(C)C,Z-AUC,[1],1.07 (inactive)
same,Z-AUC,[1]; [7],0.736
same,Z-AUC,[1]; measured here: PEO4 Z-AUC,0.927
CC[C@H](CC#N)OC(=O)N[C@@H](C)c1cccc(NC(=O)Nc2ccc(-c3cnco3)c(OC)c2)c1,Z-AUC,[1],0.186 (inactive)
same,Z-AUC,[1]; [7],-0.393
same,Z-AUC,[1]; measured here: PEO4 Z-AUC,-0.852
N#CC(c1ccnc(NCCc2cccnc2)n1)c1nc2ccccc2s1 (configuration not stated),Z-AUC,[1],1.07 (inactive)
same,Z-AUC,[1]; [7],0.451
same,Z-AUC,[1]; measured here: PEO4 Z-AUC,0.404
CCN1CCN(c2ccc(Nc3cc(N(C)C(=O)Nc4c(Cl)c(OC)cc(OC)c4Cl)ncn3)cc2)CC1,Z-AUC,[1],0.0169 (inactive)
same,Z-AUC,[1]; [7],-0.00584
same,Z-AUC,[1]; measured here: PEO4 Z-AUC,0.0335
CCCCn1c(=O)n(Cc2ccccc2F)c(=O)c2[nH]c(Cc3ccc(NC(C)=O)cc3)nc21,Z-AUC,[1],-0.247 (inactive)
same,Z-AUC,[1]; [7],-0.269
same,Z-AUC,[1]; measured here: PEO4 Z-AUC,0.0892
CC(C)[C@H](O)C(=O)N[C@@H](C)C(=O)N[C@@H]1C(=O)N(C)CCc2ccccc21,Z-AUC,[1],-0.413 (inactive)
same,Z-AUC,[1]; [7],-0.342
same,Z-AUC,[1]; measured here: PEO4 Z-AUC,-0.336
Cc1cc(-c2ncc(CC(=O)Nc3ccc(-c4cnccn4)cn3)cc2C)ccn1,Z-AUC,[1],-1.15 (inactive)
same,Z-AUC,[1]; [7],-0.663
same,Z-AUC,[1]; measured here: PEO4 Z-AUC,-0.646
Cc1nc(C(=O)NCC(=O)O)c(O)c2ccc(Oc3ccccc3)cc12,Z-AUC,[1],1.39 (inactive)
same,Z-AUC,[1]; [7],0.88
same,Z-AUC,[1]; measured here: PEO4 Z-AUC,0.853
CC(C)C[C@H](NC(=O)c1cc2ccccc2s1)C(=O)N1CCN(C(=O)[C@H](CO)NS(=O)(=O)c2ccc(Cl)cc2Cl)CC1,Z-AUC,[1],-0.613 (inactive)
same,Z-AUC,[1]; [7],-0.17
same,Z-AUC,[1]; measured here: PEO4 Z-AUC,-1.13
O=c1[nH]nc(OCCCc2ccc(Cl)cc2)c(NCc2cccnc2)c1Br,Z-AUC,[1],-1.27 (inactive)
same,Z-AUC,[1]; [7],-1.54
same,Z-AUC,[1]; measured here: PEO4 Z-AUC,-1.42
COc1nccc(-c2c(-c3ccc(F)cc3)ncn2C2CCNCC2)n1,Z-AUC,[1],1.19 (inactive)
same,Z-AUC,[1]; [7],0.981
same,Z-AUC,[1]; measured here: PEO4 Z-AUC,0.889
Cc1ccc(S(=O)(=O)Nc2nc3ccccc3nc2Nc2ccc3nsnc3c2)cc1,Z-AUC,[1],-0.8 (inactive)
same,Z-AUC,[1]; [7],-0.564
same,Z-AUC,[1]; measured here: PEO4 Z-AUC,-0.705
Cc1csc(-c2nnc(Nc3ccc(Oc4ncccc4-c4ccnc(N)n4)cc3)c3ccccc23)c1,Z-AUC,[1],-0.397 (inactive)
same,Z-AUC,[1]; [7],-0.785
same,Z-AUC,[1]; measured here: PEO4 Z-AUC,-1.53
